Rows were chosen to be rich in hits. Some 4% of all compounds tested hit in one or more screens of this group.
Peg3 promoter – reduces Peg3 promoter-driven luciferase expression in HeLa; HeLa PEG-Prom luciferase reporter, luminescence, overnight; inhibition, % at 20 µM; 360,000 compounds, 1.7% hits; AID 588405;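 active = inhibition of at least 50% at 20 µM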
HIF-2a inh – HIF-2a inhibition; 786-0 RCC cells HIF-2a reporter, luciferase luminescence, overnight; inhibition, % at 18.8 µM; 360,000 compounds, 0.72% hits; AID 624352;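 active = inhibition of the luminescence signal of 40% or more relative to plate controls, in a single-dose primary screen at 18.75 µM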
TWEAK Fn14 block – inhibitors of TWEAK-Fn14 interaction signaling; TWEAK-stimulated Fn14 reporter cells, luciferase luminescence, 8 h; inhibition, % at 10 µM; 360,000 compounds, 2% hits; AID 1159606; in the data active = inhibition above about 50%
KKLEB cytotox – CF airway cell cytotoxicity counter-screen; KKLEB CF airway cells viability, ATPlite luminescence, overnight; stronger effect = lower value; cells stimulated with P. aeruginosa culture filtrate; activity change (cytotoxicity), % at 5 µM; 360,000 compounds, 0.36% hits;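 active = corrected activity change at or below -50% at 5 µM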
CF NFkB inh – blocks PAF-induced NF-kB reporter in cystic fibrosis cells; inhibition, % at 5 µM; 360,000 compounds, 0.86% hits; KKLEB NF-kB-GFP reporter, GFP fluorescence overnight;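 active = at least 50% inhibition at 5 µM, scaled per plate between neutral and stimulator controls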;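 also: PAF is a Pseudomonas aeruginosa culture filtrate used as stimulus; plate controls were PAF-stimulated DMSO wells for no effect and unstimulated DMSO wells for full effect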
TROY signal inh – blocks TROY-dependent signaling in reporter cells. Q293 LMP1-TROYcd NF-kB luciferase reporter, 4 h. inhibition, % at 10 µM. 360,000 compounds, 0.98% hits. AID 1347056;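 active = compounds whose plate-normalised and pattern-corrected inhibition of the luciferase reporter signal at the single screening dose is 50% or more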
The depositor's hits bear a star; / = not tested or not shown.

SMILES | Peg3 promoter | HIF-2a inh | TWEAK Fn14 block | KKLEB cytotox | CF NFkB inh | TROY signal inh
COc1ccc2[nH]c3c(N4CCC(O)(c5cccc(C(F)(F)F)c5)CC4)ncnc3c2c1 | 57* | -7 | 75* | -9 | -17 | 64*
CC(=O)[C@@]1(O)Cc2c(O)c3c(c(O)c2[C@H](O[C@H]2C[C@H](N)[C@H](O)[C@H](C)O2)C1)C(=O)c1ccccc1C3=O | 99* | 38 | 95* | -53* | -28 | 66*
Cc1ccc(NC(=O)C(=O)Nc2ccccn2)cc1 | 0 | 25 | 86* | -12 | -2 | 57*
CC1CCN(C(=O)CSc2ccc(-c3cccnc3)nn2)CC1 | 17 | 1 | 9 | -2 | 11 | 4
O=C1c2cccc3c([N+](=O)[O-])ccc(c23)C(=O)N1c1nccs1 | 94* | 40 | -58 | 12 | -45 | 39
O=C(NC1CCCC1)C(c1ccc(F)cc1)N(Cc1ccc(Cl)cc1)C(=O)CCl (configuration not stated) | 62* | 18 | 6 | 10 | 11 | 11
CCC(c1ccc(O)cc1)C(CC)c1ccc(O)cc1 (configuration not stated) | 33 | 16 | 4 | 8 | 4 | 52*
CCC(O)C1CCN(C(=O)c2cc(COc3ccc(F)cc3F)on2)CC1 (configuration not stated) | -9 | -15 | -21 | 16 | 5 | -1
O=C(N/N=C(\c1ccccc1)c1cccnc1)c1cccc(F)c1 | 53* | 3 | 0 | 11 | -23 | -51
O=C(COC(=O)c1ccccc1Cc1ccccc1)Nc1ccc(SC(F)F)cc1 | -288 | -240 | -7 | 4 | -4 | 9
O=C(O)C(Cc1ccccc1)N1C(=O)C=CC1=O (configuration not stated) | 12 | 0 | 11 | 22 | -11 | 3
CC(C)(C)C1CCc2c(sc3nc(SCC(=O)O)nc(N)c23)C1 (configuration not stated) | -83 | 55* | 39 | 7 | -5 | -2
CCOC(=O)c1ccc(-c2c(-c3ccc4c(c3)OCO4)noc2C)cc1F | 18 | 3 | -11 | -6 | 18 | 1
COc1cc(C(=O)C(=O)N2CCC(Cc3ccccc3)CC2)cc2ccccc12 | / | 2 | / | / | / | /
COc1cc(NC(=O)COc2cc(O)c3c(c2)OC(C)(C)CC3=O)cc(OC)c1OC | 16 | -74 | 78* | -4 | 3 | 48
Cn1cc([N+](=O)[O-])c(C(=O)n2cccn2)n1 | 4 | 15 | -11 | -4 | -7 | 1
CN(C)c1cc(NC(=O)CNC(C)(C)C)c2ccccc2n1 | 15 | 20 | 51* | 9 | -25 | -2
Cn1nc([N+](=O)[O-])nc1Oc1ccccc1F | 17 | 16 | 6 | 21 | -15 | 7
Clc1ccc(-n2ncc3c(NCC4CCCO4)ncnc32)cc1 (configuration not stated) | -187 | -190 | 60* | -28 | 16 | 37
CCc1nc2c(OCCOc3ccc(F)cc3)cccn2c1N(C=O)Cc1ccc(OC)cc1 | 26 | 5 | 6 | -1 | 22 | 4
COc1ccc(OCC(=O)NNc2c3ccccc3nc3ccccc23)cc1 | 49 | -1 | 57* | 1 | -21 | -5
O=C(Nc1nc(-c2ccccc2)cs1)C1CCCN(S(=O)(=O)c2ccccc2)C1 (configuration not stated) | 46 | 10 | 88* | 10 | -24 | 46
Cn1nc([N+](=O)[O-])nc1S(C)(=O)=O | 49 | -4 | 54* | 6 | 70* | 18
CC(=O)N1N=C(c2ccco2)CC1c1ccco1 (configuration not stated) | 19 | 22 | -1 | 1 | -2 | 12
CN(C)CCOC(=O)CCCCCCCCC(=O)OCCN(C)C | 10 | 15 | -4 | -2 | -6 | -7
Nc1ccccc1SCC(=O)Nc1ccc2c(c1)OCCO2 | -193 | -140 | 68* | -2 | 2 | 58*
NS(=O)(=O)c1ccc(Sc2ccccn2)c([N+](=O)[O-])c1 | 11 | 11 | 13 | 10 | 17 | 4
